Measurements: PubChem BioAssay AID623868 (Vanderbilt High Throughput Screening Facility, 2012)
The campaign covered roughly 2,100 compounds. About 760 (36%) were called active.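 Rule for the calls: active = thallium-flux fluorescence traces judged by eye to show enhanced or reduced glutamate response, manual score 1 or -1, so both directions (some results past the limit were not filed as active); inactive = the rest, including fluorescent or raised-baseline compounds.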 These entries were drawn from the full list.

assay: thallium influx changes without GIRK channels – cell-based, HEK-293 rmGlu8, no GIRK, thallium flux, counter-screen for GIRK activator project, confirmation (AID 623868); details: thallium flux fluorescence, at 10 µM, actives lie on both sides, codes: 1 enhancer, -1 blocker, 0 none, thallium stimulus containing EC20 glutamate;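 note: extra codes mark interference with 3 for fluorescent and 4 for baseline rise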

SMILES | manual score
CC(C)CC(NS(=O)(=O)c1ccc2c(c1)oc(=O)n2C)C(=O)NC1CCCc2ccccc21 (stereo not drawn) | 0 (inactive)
COc1cc(NC(=O)CSCc2cnn(-c3ccccc3)c2-n2cccc2)cc(OC)c1 | 0 (inactive)
O=C(Nc1ccc(F)c(F)c1)NC1CCCCC1 | 0 (inactive)
CSc1cccc(NC(=O)CN(c2ccc(C)cc2C)S(C)(=O)=O)c1 | 0 (inactive)
CCCn1c(C)cc(/C=C(\C#N)C(=O)OCC(=O)Nc2cccc(OC)c2)c1C | 0 (inactive)
CCOc1ccccc1-c1c2cc(O)c(=O)cc-2oc2cc(O)c(O)cc12 | 0 (inactive)
CSC1=N/C(=C\c2ccc(Br)o2)C(=O)S1 | 0 (inactive)
Cc1cc(N2CCN(c3ccccc3)CC2)nc(NCc2ccccc2)n1 | 0 (inactive)
C/C(N)=C(/C#N)C(=O)CSc1nc2cc(Cl)ccc2c(=O)n1-c1ccc(C)cc1 | 1 (active)
CCOC(=O)C1=NNC(C(=O)c2ccc(OC)cc2)C1c1ccccc1 (stereo not drawn) | 0 (inactive)
CC(/C=N/n1c(-c2ccc(Cl)cc2)n[nH]c1=S)=C\c1ccco1 | 1 (active)
CCCCn1c(=O)[nH]c2nc3cc(N)ccc3nc2c1=O | 3 (inactive)
CC(C)Sc1nc2c(c(=O)[nH]1)C(c1cccs1)C1=C(CC(C)(C)CC1=O)N2 (stereo not drawn) | -1 (active)
CC1=NN(c2ccccc2)C(=O)/C1=C\c1c(C)[nH]n(-c2ccccc2)c1=O | 0 (inactive)
CC1CN(S(=O)(=O)c2ccc(C(=O)Nc3nnc(-c4ccc5c(c4)CCCC5)o3)cc2)CC(C)O1 (stereo not drawn) | 1 (active)
Cc1ccc(NC(=O)CN2c3cccc4cccc(c34)S2(=O)=O)cc1S(=O)(=O)N1CCOCC1 | 0 (inactive)
CCCCN(CCCC)C(=O)CSc1nnc2n(C)c(=O)c3c4c(sc3n12)CCCC4 | -1 (active)
CC1CCc2nn(CC(=O)N3CCN(C(=O)c4ccco4)CC3)cc2C1 (stereo not drawn) | 0 (inactive)
O=C(Oc1ccccc1)c1cccc(COC(=O)c2cnccn2)c1 | -1 (active)
CC(Nc1nc(N2CCCC2)nc2ccccc12)c1ccccc1 (stereo not drawn) | 0 (inactive)
CCC(C)NC(=O)CSc1nc2ccccc2c(=O)n1Cc1ccc(OC)cc1 (stereo not drawn) | 1 (active)
CCOc1ccc2nc(/N=C/c3c(C)[nH]n(-c4ccc(C)cc4)c3=O)sc2c1 | 1 (active)
O=C(O)CCC(=O)NC1CCCCCCC1 | 0 (inactive)
O=C(NC(=S)NNC(=O)c1cccs1)c1ccc(Br)o1 | 1 (active)
Cc1ccc(N2CC(C(=O)Oc3cccc(N4C(=O)CCC4=O)c3)CC2=O)cc1 (stereo not drawn) | 0 (inactive)
Cc1nc(N2CCN(C(=O)COc3ccccc3)CC2)c2c(C)c(C)sc2n1 | -1 (active)
Cc1c(N2C(=O)CS/C2=N\N=C\c2ccccc2O)c(=O)n(-c2ccccc2)n1C | 0 (inactive)
Cc1ccc(C)c(NC(=S)N=Nc2c(O)n(C)c3ccc(S(=O)(=O)N4CCOCC4)cc23)c1 | 1 (active)
